Activity calls are given as the source filed them. How the source made its calls: active means hit-call score of the fitted dose curve at least 0.9, where 1 is the maximum; inactive means score below 0.9.
The molecules below were run against human (CYP19A1), CYP19A1 (gene 1588) (UniProt P11511) (assay: ERF_TW_ENZ_hCYP19A1: Eurofins (ERF) Enzymatic CYP450 LeadHunter Assay for human (CYP19A1)).
Description: ERF_TW_ENZ_hCYP19A1 is a biochemical, single-readout assay that uses extracted gene-proteins in a cell-free assay. Measurements were taken 0.75 hour after chemical dosing in a 96-well plate. See CYP19A1 Human CYP450 Enzymatic Assay, Panlabs.ERF_TW_ENZ_hCYP19A1 is an assay component calculated from the ERF_TW_ENZ_hCYP19A1 assay. It is designed to measure enzyme activity using a type of enzyme reporter as detected by fluorescence intensity with spectrophotometry technology.Data from the assay component ERF_TW_ENZ_hCYP19A1 was analyzed at the assay endpoint, ERF_TW_ENZ_hCYP19A1, in the positive analysis fitting direction relative to DMSO as the negative control and baseline of activity. Using a type of enzyme reporter, loss-of-signal activity can be used to understand changes in enzymatic activity as they relate to gene CYP19A1. To generalize the intended target to other relatable targets, this assay endpoint is annotated to the cyp intended target family, where the subfamily is steroidogenesis-related.
Human recombinant CYP450 19 plus P450 reductase, expressed in baculovirus infected insect BTI-TN-5B1-4 cells is used. Test compound and/or vehicle is preincubated with 4 nM enzyme in phosphate buffer pH 7.4 for 15 minutes at 37C. […] Determination of the amount of dibenzylfluorescein remaining is read spectrofluorimetrically. […]

human (CYP19A1), CYP19A1 (gene 1588), sequence (P11511 whole entry, looked up): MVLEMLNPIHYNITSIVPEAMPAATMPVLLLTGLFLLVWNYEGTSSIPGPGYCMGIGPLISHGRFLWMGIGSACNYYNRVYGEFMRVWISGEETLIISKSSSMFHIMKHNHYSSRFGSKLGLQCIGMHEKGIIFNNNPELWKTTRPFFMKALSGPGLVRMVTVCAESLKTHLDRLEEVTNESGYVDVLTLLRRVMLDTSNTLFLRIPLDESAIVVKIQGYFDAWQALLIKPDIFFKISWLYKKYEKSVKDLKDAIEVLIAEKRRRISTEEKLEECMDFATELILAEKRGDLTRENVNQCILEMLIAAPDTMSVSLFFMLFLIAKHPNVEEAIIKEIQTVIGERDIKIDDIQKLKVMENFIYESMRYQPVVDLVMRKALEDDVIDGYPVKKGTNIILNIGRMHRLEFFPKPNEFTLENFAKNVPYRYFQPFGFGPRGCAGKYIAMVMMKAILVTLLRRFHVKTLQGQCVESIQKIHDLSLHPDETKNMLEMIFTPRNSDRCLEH

SMILES | AC50
COc1cc(CCC(=O)CC(=O)CCc2ccc(O)c(OC)c2)ccc1O | 5.05 µM (active)

Source: PubChem BioAssay AID2284073 (EPA ToxCast)
